# Source: PubChem (National Center for Advancing Translational Sciences (NCATS))
# VP16 counter: counter-screen for ROR gamma inhibitors: Gal4-VP16 reporter; Potency, µM (doses to about 53.6 µM), for the others: at the highest dose activity, negative = inhibition, usual class: inhibitors; Drosophila S2 Gal4-VP16 UAS-luciferase, luminescence, 20 h; 3.5% of 310,000 active;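 also: Gal4-VP16 expression switched on by copper sulfate through the metallothionein promoter; nearly all actives have a fitted effect of over 50% in size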
# RORgamma inh: inhibitors of mouse ROR gamma transcriptional activity. Drosophila S2 Gal4-RORgamma UAS-luciferase reporter, 20 h. Potency, µM (top dose mostly 53.6 µM), inactives show at the highest dose activity change, negative = inhibition, most hits filed as inhibitors. 5.4% of 310,000 active. AID 2551; also: nearly all actives have a fitted effect of over 60% in size
#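 Schneider cells (Drosophila), stable Gal4 DBD–ROR gamma + UAS-luc; 1 hr cmpd preincubation; Cu2+ induction 700 uM final; 20 hr ambient; luminescence.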
# DT40 TDP1 CPT: growth inhibition of DT40 Tdp1-/-;hTDP1 cells with camptothecin (screen for TDP1 inhibitors); chicken DT40 Tdp1-/-;hTDP1 cells + 20 nM CPT, ATP luminescence, 48 h; Potency, µM (highest dose often 46.2 µM), inactives show at the top dose activity change, negative = growth inhibition, usual class: inhibitors; 12% of 420,000 active; also: nearly all actives have a fitted effect of over 55% in size
#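 Cell growth measured by CellTiter-Glo luminescence after a minimum 48 h, 37 C compound exposure with 20 nM CPT in Tdp1-knockout DT40 cells stably expressing hTDP1, seeded 400/well; qHTS titration format.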
# TDP1 block: TDP1 (human) enzyme inhibition; Q9NUW8; recombinant TDP1, AlphaScreen DNA substrate cleavage; Potency, µM (top dose mostly 130 µM), inactives show at the top dose activity change, negative = inhibition, hits mostly inhibitors; 0.28% of 350,000 active; AID 485290; also: nearly all actives have a fitted effect of over 40% in size
# Target sequence (Q9NUW8 whole entry, looked up): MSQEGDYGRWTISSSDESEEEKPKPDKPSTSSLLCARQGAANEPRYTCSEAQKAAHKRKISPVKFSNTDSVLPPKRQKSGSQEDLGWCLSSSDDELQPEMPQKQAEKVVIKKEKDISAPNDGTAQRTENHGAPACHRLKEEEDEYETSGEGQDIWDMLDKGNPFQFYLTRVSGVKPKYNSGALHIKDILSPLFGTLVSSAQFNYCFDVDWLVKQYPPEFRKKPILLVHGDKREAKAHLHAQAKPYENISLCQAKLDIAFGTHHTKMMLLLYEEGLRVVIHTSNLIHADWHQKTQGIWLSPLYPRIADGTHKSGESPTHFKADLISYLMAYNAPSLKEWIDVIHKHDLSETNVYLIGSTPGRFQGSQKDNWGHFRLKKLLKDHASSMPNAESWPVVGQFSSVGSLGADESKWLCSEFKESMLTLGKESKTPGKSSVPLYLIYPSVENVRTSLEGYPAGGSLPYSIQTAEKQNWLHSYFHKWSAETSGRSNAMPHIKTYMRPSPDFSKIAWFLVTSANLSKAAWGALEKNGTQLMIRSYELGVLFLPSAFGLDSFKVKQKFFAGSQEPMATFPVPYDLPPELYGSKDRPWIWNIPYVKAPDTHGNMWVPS
#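 Enzyme-compound mixtures sat 15 min at room temperature, followed by a 5 min reaction with 15 nM final substrate and 10 min with AlphaScreen beads. Recombinant human Tdp1 was used at 1 nM final.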
# TDP1 cell noCPT: qHTS for Inhibitors of human tyrosyl-DNA phosphodiesterase 1 (TDP1): qHTS in cells in absence of CPT; DT40 Tdp1-/- hTDP1 cells, no CPT, ATP luminescence, 48 h; Potency, µM (series often up to 46.2 µM), inactives show top-dose activity change, negative = growth inhibition, actives largely listed as inhibitors; 15% of 420,000 active; AID 686978, 2013; also: nearly all actives have a fitted effect of over 55% in size
#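 No-CPT arm: Tdp1-/-;hTDP1 DT40 cells (400/well) plus compounds, incubated ≥48 hr at 37 °C. Readout CellTiter-Glo luminescence.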
# Starred values were filed as active, the others as inactive; ? = inconclusive; . = not tested or not shown; ! = not confirmed by another sample; [ ] = dose if it differs, or a comment. Most compounds without a hit are left out; they make up all but 19% or so of the library. Calls follow the shape of the dose curve; as a rule, active = well fitted curve in the direction sought with a large enough effect; inconclusive = small, poorly fitted or top-dose-only effect, or another doubt; inactive = no such curve, though single readings can be large; an effect the other way counts as inactive or inconclusive. % is scaled to controls: 0 for no effect and ±100 for the full control effect; potency is read from the fitted curve at half-maximal effect.
SMILES,VP16 counter,RORgamma inh,DT40 TDP1 CPT,TDP1 block,TDP1 cell noCPT
CN(C)/C=C(\C#N)C(=O)N/N=C/c1ccc(F)cc1,1%,14%,7%,2%,7%
CCCCn1c(SCC(=O)c2cc(OC)ccc2OC)nc2cc(S(N)(=O)=O)ccc21,0%,12%,0%,3%,-19%
CCOC(=O)c1ccccc1NC(=O)C1CCN(c2ncnc3sc(C)c(C)c23)CC1,.,.,23µM*,.,?
CCOc1ccccc1N(C(=O)CNC(=O)c1ccco1)C(C(=O)NC1CCCC1)c1ccncc1 (stereo unspecified),-3%,-1%,4%,1%,7%
Fc1ccccc1NC(=S)NN(Cc1ccccc1)c1ccccc1,10µM*,4.5µM*,?,9%,?
Cc1cccc2c1NC(=O)C2=O,.,.,?,.,-6%
CC(=O)N1CCC(N(CCN2CCOCC2)C(=S)Nc2cccc(C)c2)CC1,?,4%,-4%,3%,?
O=C(c1ccc(Cn2c(=O)[nH]c3ccccc3c2=O)cc1)N1CCN(c2ccc(Cl)cc2)CC1,-19%,?,23µM*,2%,16µM*
Cc1cccc(NC(=S)NN2CCN(C)CC2)c1C,9%,9%,-8%,4%,8%
O=C(c1cnn(C(=O)COc2ccc(Cl)cc2)c1)c1ccccc1O,-4%,?,-10%,3%,?
CC(=O)Nc1cccc(-c2ccnc3c2CC(C)(C(=O)NCc2cccs2)O3)c1 (stereo unspecified),.,.,?,.,4.1µM*
Cc1cccn2c(=O)c3cc(C(=O)NCc4ccc(F)cc4)c(=N)n(CC4CCCO4)c3nc12 (stereo unspecified),-13%,-17%,?,4%,23µM*
COc1cccc(NC(=O)N2CCN(c3nc(-c4cccc(OC)c4)cs3)CC2)c1,-9%,-1%,5.2µM*,.,5.2µM*
Cc1ccnn1CC(=O)N/N=C/c1cn[nH]c1-c1ccccc1,-23%,?,-7%,10%,-9%
c1coc(CNc2nc(NCc3ccco3)c3ccccc3n2)c1,.,.,11µM*,.,13µM*
O=C(Oc1ccccc1/C=C\C(=O)c1cc2ccccc2o1)c1cccc(F)c1,?,?,5.2µM*,0%,21µM*
O=C(NCc1ccccc1)c1cc(C2CCCN(C(=O)CCCc3ccccc3)C2)on1 (stereo unspecified),.,.,15µM*,.,15µM*
COc1cc2c(cc1OC)CN(C(=S)Nc1ccc(C)cc1C)CC2,20µM*,10µM*,7%,-1%,-11%
CCOc1cc(C(=S)N2CCCC2)ccc1O,-1%,44%,-2%,.,-3%
Cc1c(C(=O)N2CCN(c3ccccn3)CC2)sc2ncnc(N3CCOCC3)c12,0%,-19%,-16%,1%,-18%
CCCC[C@]12Cc3c(ccc4ccccc34)C(O1)C1=C(O2)C(=O)c2ccccc2C1=O,-4%[10 µM],-23%[10 µM],.,.,.
Cc1ccc(Nc2nc(N)c([N+](=O)[O-])c(NCCO)n2)cc1,-1%,31%,?,2%,?
NC(=O)c1cccn1-c1ncc(C(F)(F)F)cc1Cl,4%,-9%,-6%,-9%,-14%
O=C(NCc1ccccc1)c1ccc(Cn2c(=O)c3cccn3c3cccnc32)cc1,.,.,-6%,5%,-23%
CCc1sc(C(=O)Nc2ccccc2N2CCOCC2)cc1C,?,5%,23µM*,3%,?
SMILES,VP16 counter,RORgamma inh,DT40 TDP1 CPT,TDP1 block,TDP1 cell noCPT
CCCCc1nn(-c2cc(Cl)ccc2OC)c2c1C(=O)CC(C)(C)C2,2%,-9%,12µM*,4%,21µM*
CC(C)(C)C(=O)Cn1c(=N)n(Cc2ccccc2Cl)c2ccccc21,?,4.5µM*,26µM*,5%,26µM*
CC(C)(C)CC(=O)NC(=S)NCc1ccco1,?,4.5µM*,-14%,2%,0%
CC1CCCCN1Cc1c(O)ccc2c(=O)c(-c3ccccc3)coc12 (stereo unspecified),2%,18%,8.2µM*,.,10µM*
CNS(=O)(=O)c1cc2c3c(cccc3c1)C(=O)NC2=O,1%,17%,18µM*,3%,23µM*
O=C1C2C3C=CC(C3=C3CCCCC3)C2C(=O)N1c1ccccc1 (stereo unspecified),2%,13µM*,?,2%,13µM*
CCSc1nnc2n1C(C)(C)Cc1ccccc1-2,9%,0%,-2%,-1%,0%
CCOC(=O)Cc1csc(NC(=S)NC(=O)c2ccc([N+](=O)[O-])cc2)n1,?,10µM*,-27%,-3%,-7%
C=C1C(=O)OC2C=C(C)CCC=C(C)CCC12 (stereo unspecified),?,?,.,16%,.
O=C(Cc1cccs1)Nc1ccccn1,17%,28%,-2%,-3%,2%
Cn1cnc([N+](=O)[O-])c1Sc1ncn[nH]1,-16%,-20%,18µM*,-5%,16µM*
